Experimental data from PubChem BioAssay AID1508600 (Functional Genomics Laboratory (NCATS/FGL), 2020).
The campaign covered roughly 53,000 sequences. About 3,700 (7%) were called active.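 Rule for the calls: active = gene knockdowns whose robust z-score for IL-1 alpha signal is at least 2 or at most -2, so actives lie on both sides; inactive = the rest.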 The full list was thinned out, with actives kept by preference.

Experiment: Components of the Cytosolic LPS Sensing Pathway: Gene Identification via Genome-wide siRNA Screen;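 note: robust z of the log signal after scaling to non-targeting control siRNA wells of the plate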
Conditions: RAW264.7 macrophages, IL-1a HTRF, actives lie on both sides, screened at 100 nM (by protocol), cells primed 5 h with Pam3CSK4 first
In short: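 Three distinct siRNAs per gene were tested singly at 100 nM in RAW264.7 macrophages. Following Pam3CSK4 priming and 24 hour LipidA transfection, IL-1a secretion was read by HTRF.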

z-score, active:
GGAGAGUGCUGAUGUUCUGTT against Rhox6 2.26
GGCCACUGAUCAACUAAAGTT against Zfp110 2.27
GGCCAGUUCUAUGUCAUGATT against Usf2 -2.05
GGACAAGAUGAACUUUUCCTT against Pomp -2.85
GGAGCAGAUAAUGUACAUATT against Cep112 2.32

z-score, inactive:
GGGAGAAAGAUUGUAACUATT against 1110032A03Rik -1.05
GGGUCCUAAAAAUUCAAUUTT against Decr2 -0.106
GGAUGAACACUGUUACAAATT against Tusc3 0.352
CCAGAAGUUAGAACAGUUCTT against Rp9 1.49
GGAUGAGAAACCAUUUAAATT against Oas1f -1.08
CCUCGAUAGGUUAGUGACATT against Fdxacb1 -0.731
GGAGCUGAGAAACAAGAUUTT against Bspry -0.972
GGUCACACCCAUAAACUAATT against B630019K06Rik -0.167
GGGCAAUGUGUUUAUGUAUTT against Tmem30a -0.264
GGUUUUCUUUUCUUCUGCCTT against Aar2 -1.11
GGUUGGUAGGCUUUGGUGUTT against Notum 0.657
GCUAAAAACAACUAGGAAATT against Wdr60 0.391
GCUAUUGGGACUUAGAACATT against Slc26a9 0.191
GGAUCAGAUCUUGUGUGACTT against Trim16 -0.602
GGAAGUGGACCAUUUCUUUTT against Olfr1359 0.719
GGACAACAUUGACAAGUUCTT against Clcn7 1.36
GGUCUGAUAACUCUGGAGGTT against Snf8 -0.0859
GCAUACCUAGACUGAAAACTT against Rilpl2 -0.477
GCUCACCUUUCUUGAGAAATT against 4930579C12Rik -0.179
GGAUAUUCUUCUUAAGCAGTT against Agbl5 -0.168
CCAAAUGACUUUGGUCCUATT against Vax2 0.576
GCUUAGAAAUCUUAUCCCATT against Hnrnpc -1.19
GGGAAGAGCAUGUUUGCUGTT against Surf4 0.982
GCCUGUGAUCUUUUGUAUCTT against Olfr835 -0.726
GGAGCGAGAAGGUAAAGUCTT against Pibf1 1.05
